# Reference: the supplement of paper PMC6555819
# Tests used:
# Experiment in all cases: PBM binding z-score (relative to random genomic background probes); higher = stronger binding; sequences stand for … in GC…GCGATTGACAGCGTAGAATGAAGG
# [1] = test system: FXR:RXRa (NR concentration 270 nM, RXRa partner concentration 90 nM)
# Method in brief: (§1)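 Antibodies against each partner of ligand-free nuclear receptor dimers (one per run) detected binding on custom Agilent 4×180K protein-binding microarrays after 1 h incubation. The double-stranded probes had 34-nt variable regions carrying direct-repeat seeds, single-nucleotide variants, half-site ablations and random human genomic background sequences. Binding z-scores, from regression-normalized fluorescence, use the random background probes as reference.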
# [2] = test system: LXRa:RXRa (NR concentration 270 nM, RXRa partner concentration 90 nM)
# Method in brief: as §1
# [3] = test system: LXRa homodimer (NR concentration 270 nM)
# Method in brief: as §1
# [4] = test system: LXRb:RXRa (NR concentration 270 nM, RXRa partner concentration 90 nM)
# Method in brief: as §1
# [5] = test system: LXRb homodimer (NR concentration 270 nM)
# Method in brief: as §1
# [6] = test system: PPARa:RXRa (NR concentration 270 nM, RXRa partner concentration 90 nM)
# Method in brief: as §1
# [7] = test system: PPARg:RXRa (NR concentration 180 nM, RXRa partner concentration 90 nM)
# Method in brief: as §1
# [8] = test system: PPARg:RXRa 270nM:90nM, anti-RXR (NR concentration 270 nM, RXRa partner concentration 90 nM)
# Method in brief: as §1
# [9] = test system: PPARg:RXRa 30nM:10nM, anti-RXR (NR concentration 30 nM, RXRa partner concentration 10 nM)
# Method in brief: as §1
# [10] = test system: PPARg:RXRa 90nM:30nM, anti-RXR (NR concentration 90 nM, RXRa partner concentration 30 nM)
# Method in brief: as §1
# [11] = test system: PPARg:RXRa DBDmut IVT, anti-RXR (DBD mutation: RXRa K156A/R161A, NR concentration 270 nM, RXRa partner concentration 90 nM)
# Method in brief: as §1
# [12] = test system: PPARg:RXRa IVT, anti-PPARg (NR concentration 270 nM, RXRa partner concentration 90 nM)
# Method in brief: as §1
# [13] = test system: PPARg DBDmut:RXRa IVT, anti-PPARg (DBD mutation: PPARg1 K132A/R137A, NR concentration 270 nM, RXRa partner concentration 90 nM)
# Method in brief: as §1
# [14] = test system: PPARg DBDmut IVT, anti-PPARg (DBD mutation: PPARg1 K132A/R137A, NR concentration 270 nM)
# Method in brief: as §1
# [15] = test system: PPARg homodimer (NR concentration 180 nM)
# Method in brief: as §1
# [16] = test system: PXR:RXRa (NR concentration 270 nM, RXRa partner concentration 90 nM)
# Method in brief: as §1
# [17] = test system: PXR homodimer (NR concentration 270 nM)
# Method in brief: as §1
# [18] = test system: RARa:RXR (NR concentration 270 nM, RXRa partner concentration 90 nM)
# Method in brief: as §1
# [19] = test system: RARa homodimer (NR concentration 270 nM)
# Method in brief: as §1
# [20] = test system: RARb:RXRa (NR concentration 270 nM, RXRa partner concentration 90 nM)
# Method in brief: as §1
Sequence,PBM binding z-score [1],PBM binding z-score [2],PBM binding z-score [3],PBM binding z-score [4],PBM binding z-score [5],PBM binding z-score [6],PBM binding z-score [7],PBM binding z-score [8],PBM binding z-score [9],PBM binding z-score [10],PBM binding z-score [11],PBM binding z-score [12],PBM binding z-score [13],PBM binding z-score [14],PBM binding z-score [15],PBM binding z-score [16],PBM binding z-score [17],PBM binding z-score [18],PBM binding z-score [19],PBM binding z-score [20]
CCTAGCAAGCCAGGGTCACTCAAGCATTTCGCTT,2.31,1.92,-0.142,2.16,-1.12,3.13,0.169,1.09,-0.503,0.224,-0.127,0.222,-0.962,-1.46,0.888,2.78,0.054,3.42,-0.000742,2.41
GATGCAGGGTCAAGGCCAGAGTACGCGTATTGAT,6.64,3.82,-0.363,3.54,-0.254,5.74,5.22,4.93,1.79,3.61,1.47,3.42,-0.201,-0.81,1.2,3.59,0.224,3.86,0.306,4.54
TCGTGTAGGTTACCAATGGGGCATTCAGCTTTCT,0.486,1.81,0.0515,1.44,0.0224,1.43,-0.0806,1.21,2.25,1.67,3.06,2.01,0.246,0.154,1.17,0.375,-0.304,0.543,-0.0616,1.31
CAGCCTAGGTCAGGGCCGGTATAGGAGGAACGTT,1.62,0.777,-0.703,0.466,-1.51,1.97,0.482,0.692,-0.326,-0.0222,0.942,1.52,-0.778,-1.19,0.324,0.229,-0.999,0.69,-0.753,3.33
TCATATAGGTAATACATGTGAAAGTCGGCATCTA,0.838,1.1,0.394,0.937,0.272,1.43,1.42,2.35,3.69,3.13,3.84,2.56,1.65,1.42,0.451,0.682,0.0389,1.03,0.882,0.439
GCTGCTAGGTCAAATGATGGTCAGCTAAAGCTCG,4.42,3.62,0.405,2.44,0.557,3.87,2.82,3.57,0.844,2.69,5.24,4.16,-0.0492,-0.751,1.73,1.82,-0.505,3.18,-0.123,4.13
ACTAGCAGGCCAAGTTTGGGTCACTCTAACAAAG,0.184,-0.0297,-0.399,0.217,-0.928,1.03,-0.172,0.0985,-0.547,-0.605,0.86,1.15,-0.869,-1.06,0.634,0.8,-0.149,1.57,-0.645,1.91
CCTAGCAGGGCAGGGTCACTCAAGCATTTCGCTT,2.68,2.17,-0.361,2.12,-1.22,3.32,1.4,2.37,-0.0964,1.47,0.873,1.78,-1.54,-0.906,1.69,2.92,-0.402,3.98,-0.114,3
AGAACGAGGGCAATGAATTGATAGCACGGGTGGC,0.314,0.102,-0.259,0.0164,-0.479,1.32,1.27,0.732,0.112,0.346,3.39,2.58,0.112,-0.0881,-0.139,0.372,0.123,0.568,0.175,2.01
GCGACTGGGGCATCAGCAGGTTACCATAACTTAA,0.0865,0.156,0.0275,0.704,-0.886,1.33,1.21,1.03,0.757,0.397,3.62,3.27,0.296,-0.965,0.771,-0.0761,-0.654,0.57,-0.145,0.697
CGTCCAAGGACAAAGGTCAGTGAAGAGATGACGG,3.18,3.25,1,2.85,-0.0848,4.56,5.79,5.86,3.8,5.51,0.675,2.78,-0.53,-0.214,2.27,3.18,0.71,3.79,1.02,4.56
CCTATTAGTTGGCCATAAGGGCAACCGAAGCTCG,0.403,0.0422,-0.122,-0.00443,-0.0843,0.154,0.332,0.665,-0.257,0.493,0.405,0.608,0.65,-0.464,0.599,0.101,0.238,0.307,0.354,1.11
GTACCAAGGTGTATAGGTCGTTGATGAGTAGGCG,0.26,0.421,-0.0152,0.029,-0.37,0.871,0.775,0.814,0.27,0.71,0.000885,0.719,-0.0523,0.342,0.75,0.265,0.0316,0.833,0.17,0.755
GCATATATGTAATACAAGGTGAAAGTCCGATTGT,0.416,0.403,0.269,0.457,0.00515,1.08,1.35,0.83,0.428,0.72,1.6,1.75,0.651,0.705,0.207,0.156,0.0966,1.35,0.0285,0.445
CCTACTCGGCCACGAAAGGTCATTGATTCAGTGA,3.82,5.15,5.64,4.28,0.938,4.36,1.93,3.43,1.33,2.24,2.57,2.28,-0.0183,-0.203,3.66,5.12,1.83,5.43,1.61,4.03
TCATATACGTAATACAGGTGAAAGTCGGCATCTA,1.21,1.13,0.327,1.26,0.782,1.75,1.26,2.79,3.96,3.36,2.77,1.63,0.572,1.29,1.17,0.689,0.477,0.982,1,0.727
CAAACTAGGTCACGAAAGGTCTAAGTCGAATGAC,4.46,4.6,0.351,3.17,0.461,5.52,9.08,7.4,5.87,7.6,8.65,9.08,1.37,1.82,2.76,3.68,0.0383,3.59,0.679,4.39
ATCGAAAGGTCGAAGCTGAGTATACCCACCCGAA,4.55,3.6,0.403,2.6,0.738,4.28,2.17,2.92,0.67,1.94,0.112,1.14,0.883,-0.0386,1.49,2.27,0.151,3.14,0.371,3.63
ACTAGCAGGCCGAGTTTGGGTCACTCAAACAAAG,-0.115,-0.146,-0.389,0.653,-0.928,1.21,-0.2,-0.103,-0.644,-0.461,-0.462,0.793,-0.125,-0.727,-0.382,0.617,-0.458,1.21,-1.01,1.29
ATATGTAGGTTATCGGGTCATGCAGTTTGCGCAT,2.87,3.08,1.26,2.54,0.785,4.99,7.53,6.31,4.45,6.01,7.6,7.68,2.17,1.66,2.79,3.47,2.99,4.11,1.09,2.55
CCTATCAGTTGACCATAAGGGCAACCGAAGCTCG,0.965,0.314,0.218,0.583,0.56,0.693,0.456,0.233,-0.0186,0.0779,-0.0435,0.067,-0.241,0.0861,1.5,0.754,0.186,1.14,0.698,1.6
TTACCAAGGTGAGCTGAGGTCGTTAATCCAACTC,1.47,0.747,-0.294,0.852,-1.14,1.4,0.0208,0.655,0.0433,0.306,1.09,1.7,-0.772,-1.04,-0.219,4.5,0.182,1.51,-0.951,1.59
CCAGACAGGTGAAAGGTATCTCAGTCTGGTACGC,-0.129,0.0546,-0.271,0.122,-0.633,2.07,3.41,4.19,1.94,4.13,2.04,1.9,0.166,-0.382,0.656,0.00827,-0.341,0.664,-0.422,0.68
ATACCAAGGTGATCGTGAGGTCGTTGCTACTAAC,1.95,1.3,0.422,1.19,0.0744,1.65,0.201,0.438,-0.28,0.185,0.566,1.52,0.602,0.38,0.741,3.18,1.05,1.91,0.0838,1.5
AGCTCTAGGTAAAGATAGTTCAGTGAATGCAAAT,-0.108,3.76,0.0998,0.693,-0.0126,0.354,0.0941,0.135,-0.22,-0.0707,2.67,1.19,0.745,0.441,0.456,0.84,0.602,0.3,1.11,0.525
GCAGACAGGTGAAACTCAGGTAACTCAGGGTGGC,0.432,0.209,-0.137,-0.208,-0.746,1.13,0.585,0.196,-0.602,-0.156,0.904,0.656,-0.318,-0.994,-0.214,0.118,-0.356,0.625,-0.536,0.901
